Screening data from PubChem.
Sampled rows, rich in hits. Any-hit rate of the full collection: about 8%.
KB-V1 MDR tox – KB-V1 MDR subline cytotoxicity; KB-V1 MDR cells viability, CellTiter-Glo, 72 h; Potency, µM (top dose mostly 46.1 µM), usual class: cytotoxic; 3.4% of 400,000 active; AID 1347076; also: % is scaled to controls: 0 for no effect and ±100 for the full control effect; nearly all actives have a fitted effect of over 60% in size
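Readout: CellTiter-Glo luminescence, 10 min after addition. Cells: KB-V1 MDR subline, 72 h at 37 degrees C with compound. Analysis: corrected, normalized data fitted to concentration-effect curves.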
MCF10A rereplic – induces DNA re-replication in MCF 10a normal breast cells | AID 624296 | Potency, µM (doses to about 46.1 µM), for the others: at the top dose activity, positive = re-replication, most hits filed as activators | 2.9% of 350,000 active | MCF 10A DNA re-replication, Hoechst nuclear intensity, 48 h; also: % of control where 0% means no effect; nearly all actives have a fitted effect of over 50% in size
HT1080 IDH1KD tx – kills HT-1080 cells with IDH1 knockdown; Potency, µM (top dose mostly 46.1 µM), for the others: top-dose activity, negative = toxicity, usual class: cytotoxic; HT-1080 IDH1 knockdown viability, ATP luminescence, 48 h; 2% of 360,000 active;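 also: 0% = DMSO wells and -100% = cell-free medium wells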
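HT-1080-IDH1KD cells (IDH1 knocked down), 750/well in RPMI with 5% FBS, treated with compound 48 h at 37 degrees C. Viability by CellTiter-Glo luminescence, normalised to DMSO and no-cell wells; concentration-response curves classed.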
KB-3-1 cytotox – KB-3-1 parental cell cytotoxicity; 1.4% of 400,000 active; KB-3-1 viability, CellTiter-Glo ATP luminescence, 72 h; Potency, µM (top dose mostly 46.1 µM), most hits filed as cytotoxic; also: % is scaled to controls: 0 for no effect and ±100 for the full control effect; nearly all actives have a fitted effect of over 60% in size
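Here the drug-naive KB-3-1 line serves as comparator for MDR sub-line selectivity; cells received compound titrations, 72 h at 37 °C, then CellTiter-Glo readout.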
HT1080NT lethal – kills 2HG-producing HT-1080-NT fibrosarcoma cells; HT-1080-NT fibrosarcoma viability, CellTiter-Glo ATP luminescence, 48 h; 1.6% of 360,000 active; Potency, µM (titrated, usually from 46.1 µM), without a hit: at the top dose activity, negative = less viability, hits mostly cytotoxic; AID 686970;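 also: NT is the 2HG producing partner of a matched IDH1 knockdown line; 0% = DMSO-treated cells and -100% = media-only wells without cells; nearly all actives have a fitted effect of over 55% in size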
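Toxicity toward the 2HG-producing NT line was scored as %Activity, normalised to DMSO and no-cell wells, from CellTiter-Glo luminescence after 48 hours' treatment.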
SW480 rerep – DNA re-replication induction in SW480 cells | SW480 DNA re-replication, Hoechst DNA content imaging, 48 h | Potency, µM (highest dose often 46.1 µM), without a hit: at the highest dose re-replication activation, actives largely listed as activators | 1.8% of 340,000 active | AID 624297; also: % of control where 0% means no effect; nearly all actives have a fitted effect of over 55% in size
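250 cells/well; 23 nL cpd via pin tool; 48 hr, 37 C, 5% CO2; Hoechst 40 min; imager read of total nuclear intensity, ex 405/em 500-530 nm.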
The depositor's hits bear a star; i = inactive; ? = inconclusive; / = not tested or not shown; [ ] = another dose, or the depositor's remark. Calls follow the shape of the dose curve; as a rule, active = well fitted curve in the direction sought with a large enough effect; inconclusive = small, poorly fitted or top-dose-only effect, or another doubt; inactive = no such curve, though single readings can be large; an effect the other way counts as inactive or inconclusive. Potency is read from the fitted curve at half-maximal effect.

SMILES	KB-V1 MDR tox	MCF10A rereplic	HT1080 IDH1KD tx	KB-3-1 cytotox	HT1080NT lethal	SW480 rerep
CCCCn1c(NC(=O)c2ccc(Br)o2)c(S(=O)(=O)c2ccccc2)c2nc3ccccc3nc21	?	18µM*	-20%	?	7%	?
CC(=O)Nc1ccc(OCC(O)CN2CCN(c3cccc(Cl)c3)CC2)cc1 (stereo not given)	16µM*	25%	-4%	i	0%	-3%
CCOc1ccccc1NC(=O)CN1C(=O)COc2ccc(S(=O)(=O)Nc3ccccc3)cc21	i	/	/	i	/	/
COc1cccc(C(=O)N2CCCN(C)CC2)c1OC	i	0%	4%	i	20%	-14%
COc1ccc(-n2cccc2C=O)cc1	?	-5%	7%	i	9%	-4%
Cn1c(CN2CCN(c3cccc(Cl)c3)CC2)nc2ccccc21	?	?	-1%	i	-2%	21µM*
Cc1cc(C)cc(OCc2ccc(C(=O)Nc3ccccc3F)o2)c1	?	/	/	i	/	/
Cn1c(CN2CCOCC2)nc2cc(NC(=O)c3ccccc3Cl)ccc21	?	19%	13%	i	2%	-9%
Cc1cc(Cl)ccc1NC(=O)C1CCN(S(=O)(=O)c2ccc3[nH]c(=O)ccc3c2)CC1	i	/	/	i	/	/
FC(F)(F)c1cc(CCN2CCNC[C@@H]2c2ccccc2)cc(C(F)(F)F)c1	i	-15%	-12%	i	0%	-60%
Cc1ccc(CNC(=O)CCCN2C(=O)COc3ccc(C)cc32)cc1	i	/	/	i	/	/
Cc1cccc(N2CCN(C(=O)Cn3ncc4c3-c3ccccc3OC4)CC2)c1C	i	/	/	i	/	/
O=C(NCc1nnc(SCc2ccc(F)cc2)n1-c1ccccc1)C12CC3CC(CC(C3)C1)C2	13µM*	?	-20%	?	-26%	2%
COc1ccc(N2CCN(C(=O)CCS(=O)(=O)c3cc(Br)cc4c3N(C(=O)C3CC3)CC4)CC2)cc1	i	/	/	i	/	/
CCN(c1cccc(C)c1)S(=O)(=O)c1c(C)[nH]c(=O)[nH]c1=O	i	19%	-8%	i	5%	1%
NCCCCNc1ncnc2ccc(-c3ccc4c(c3)OCO4)cc12	i	/	/	i	/	/
CCOc1ccc(CN2C(=O)c3ccccc3C2C(=O)NC(C)CC)cc1OC (stereo not given)	i	7%	11%	i	0%	1%
COc1cc(OC)c(/C=C/c2cc[n+](C)c3ccccc23)c(OC)c1	i	/	/	?	/	/
O=C(C1=C(O)C(=O)N(c2nc3ccc(Cl)cc3s2)C1c1ccco1)c1ccco1 (stereo not given)	?	13µM*	-6%	i	-2%	-1%
Cc1ccc(-c2c[n+]3c(n2-c2ccccc2)SCC3)cc1	i	2%	?	3.3µM*	-28%	-8%
C/C(=N\NC(=S)NC1CCCCC1)c1ccccc1	i	6%	2%	16µM*	8%	18%
Cn1cnc(Sc2ncnc3nc[nH]c23)c1[N+](=O)[O-]	?	?	18µM*	?	?	13%
Cc1cccc(NC(=O)CN2CCN(CC(=O)NCc3ccc(Cl)cc3Cl)CC2)c1C	3.7µM*	-6%	11%	i	-3%	-4%
COc1ccc(N=Cc2c(O)n(-c3ccc(OC)cc3)c(=O)c3ccccc23)cc1	i	?	19%	i	17%	20%
Cc1cccc(OCCSc2nc3ccccc3n2CC(=O)N2CCOCC2)c1C	i	/	/	i	/	/
SMILES	KB-V1 MDR tox	MCF10A rereplic	HT1080 IDH1KD tx	KB-3-1 cytotox	HT1080NT lethal	SW480 rerep
CC1CCN(S(=O)(=O)c2ccc3c(ccc(=O)n3CC(=O)Nc3cccc(F)c3)c2)CC1	?	/	/	i	/	/
Nc1nonc1C(=O)N/N=C/c1cccc([N+](=O)[O-])c1	i	0%	22%	i	15%	2%
COc1ccc(CCNC(=O)COc2ccc(S(=O)(=O)NC3CCCCC3)cc2Cl)cc1	15µM*	?	?	i	?	25%
COc1ccc(-c2c[n+]3c(n2-c2ccccc2)CCCCC3)cc1	i	-2%	?	9.2µM*	?	-6%
CN(C)c1ccc(N=Nc2ccc(S(=O)(=O)O)cc2)cc1	i	/	/	i	/	/
Brc1cccc(-c2nnc3sc(CN4CCC5(CC4)OCCO5)cn23)c1	21µM*	23%	1%	i	3%	-6%
CCC(c1nnnn1CS(=O)(=O)c1ccc(C)cc1)N1CCN(c2nc3ccccc3s2)CC1 (stereo not given)	4.1µM*	?	-2%	i	-4%	?
Cc1ccc2c(c1)[C@H]1[C@H](CO2)[C@H](c2ccccc2)[C@]2(C)C(=O)Nc3ccc(F)cc3C(=O)N12	?	3.3µM*	5.8µM*	?	?	5.8µM*
CCOc1ccc(-c2c(C(=O)N/N=C/c3ccc(Cl)cc3)nnn2-c2nonc2N)cc1	i	-4%	3%	i	-3%	-9%
Cc1ccc(-c2cc(C(F)F)n3ncc(C(=O)Nc4c(C)nn(Cc5ccccc5Cl)c4C)c3n2)cc1	?	22%[9.22 µM]	9%	16µM*	-27%	1%
O=C1OC(c2ccccc2)C2(CCCC2)C(=O)C12CCCC2 (stereo not given)	i	-1%	-4%	i	5%	-1%
Cc1nc2sc(C#N)c(N)c2c2c1CCCC2	i	-10%	9%	i	17%	-4%[9.22 µM]
CC(C)C[C@@H](CN1CCCC1CN1C(=S)NC[C@@H]1Cc1ccc(O)cc1)N1C[C@H](Cc2ccc(O)cc2)N(CC2CCCCCC2)C1=S (stereo not given in full)	?	?	?	?	23µM*	4%
C=C(C)c1cccc(C(C)(C)NC(=O)Nc2cc(C)ccn2)c1	16µM*	7%	-13%	?	-5%	18%
COc1cc(C(Nc2ccccn2)c2ccc3ccc(C)nc3c2O)cc(OC)c1O (stereo not given)	16µM*	13µM*	15µM*	?	-29%	21µM*
CCOC(=O)c1[nH]c2ccccc2c1NC(=O)c1ccccc1F	i	/	/	i	/	/
Cc1oc(-c2cccc(Cl)c2)nc1CN(C)C1CCOC1 (stereo not given)	i	0%	15%	i	0%	3%
CCCC(=O)NC(NC(=S)Nc1ccc(N=Nc2ccccc2)cc1)C(Cl)(Cl)Cl (stereo not given)	18µM*	13µM*	18µM*	15µM*	?	6%
O=C(N/N=C/c1ccccn1)c1cc(-c2ccc3ccccc3c2)n[nH]1	i	?	16µM*	i	?	?
CCN(CC)CCCN(Cc1cc2cc(OC)ccc2[nH]c1=O)C(=O)Nc1ccc(F)cc1	i	2.9µM*	?	i	?	?
